# Measurements published in PubChem BioAssay.
# Activity calls are given as the source filed them. Unless noted, how the calls were made is not given here.
# How the values were obtained:
# [1] = compounds binding Alexa647 anti-His antibody – biochemical, small-molecule microarray, 635 nm fluorescence, artefact control for SMM control protein annotation, primary screen (AID 1128); conditions: higher = more signal;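 further: score merges feature fluorescence with signal-to-noise for each printed compound spot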
# [2] = system: Human papillomavirus type 1a E7 protein (residues 1-88); assay: HPV1a E7 small-molecule binders, primary screen, biochemical, small-molecule microarray, residues 1-88, 635 nm (AID 1129); conditions: small-molecule microarray binding, fluorescence 635 nm; higher = more signal
# [3] = target: Focal adhesion kinase 1 (Homo sapiens) (UniProt Q05397); assay: PTK2 protein binding on printed compound slides – biochemical, small-molecule microarray, 635/667 nm fluorescence, BSA, DTT, primary screen (AID 1130); conditions: 635 nm fluorescence, higher = more signal;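 further: composite of spot emission at 667 nm and signal to noise over triplicate slides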
# Sequence of Focal adhesion kinase 1 (Homo sapiens) (Q05397 whole entry, looked up): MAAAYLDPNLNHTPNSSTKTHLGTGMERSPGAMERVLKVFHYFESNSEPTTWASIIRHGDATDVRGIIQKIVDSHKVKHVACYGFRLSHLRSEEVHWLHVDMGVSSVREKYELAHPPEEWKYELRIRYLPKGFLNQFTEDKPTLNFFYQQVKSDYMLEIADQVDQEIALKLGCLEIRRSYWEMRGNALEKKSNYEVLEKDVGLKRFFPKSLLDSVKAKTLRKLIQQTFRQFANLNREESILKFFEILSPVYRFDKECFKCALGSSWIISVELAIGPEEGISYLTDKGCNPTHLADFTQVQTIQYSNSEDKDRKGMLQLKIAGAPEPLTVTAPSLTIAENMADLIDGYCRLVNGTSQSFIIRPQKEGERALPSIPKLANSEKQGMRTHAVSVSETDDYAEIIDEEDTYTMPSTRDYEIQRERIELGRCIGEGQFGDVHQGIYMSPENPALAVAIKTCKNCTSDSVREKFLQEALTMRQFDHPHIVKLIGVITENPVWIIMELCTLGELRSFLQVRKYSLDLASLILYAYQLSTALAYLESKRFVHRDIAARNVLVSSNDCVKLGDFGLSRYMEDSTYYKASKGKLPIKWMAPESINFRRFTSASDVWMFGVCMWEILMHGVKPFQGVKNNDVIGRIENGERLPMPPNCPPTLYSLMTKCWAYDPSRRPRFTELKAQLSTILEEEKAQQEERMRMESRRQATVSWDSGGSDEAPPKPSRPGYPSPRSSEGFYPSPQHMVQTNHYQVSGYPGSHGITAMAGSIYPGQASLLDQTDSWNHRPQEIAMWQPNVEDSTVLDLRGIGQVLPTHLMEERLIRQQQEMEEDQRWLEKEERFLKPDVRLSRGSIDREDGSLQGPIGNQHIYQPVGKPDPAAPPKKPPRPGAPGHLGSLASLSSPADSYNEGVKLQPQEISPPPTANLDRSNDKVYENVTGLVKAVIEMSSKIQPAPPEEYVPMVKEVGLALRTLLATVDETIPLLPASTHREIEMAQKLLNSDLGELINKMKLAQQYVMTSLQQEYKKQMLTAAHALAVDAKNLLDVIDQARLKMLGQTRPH
# [4] = system: Fibrinogen (Alexa647-labelled); assay: Alexa647-fibrinogen binding to printed small molecules – biochemical, small-molecule microarray, 635/667 nm fluorescence, artefact control for SMM control-protein annotation, profiling panel (AID 1131); conditions: fibrinogen-A647 binding fluorescence, higher = more signal;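 further: z-score merges 667 nm fluorescence with per-spot signal-to-noise over triplicate slides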
# [5] = target: Follistatin (Homo sapiens) (UniProt P19883); assay: FST protein binding to printed compounds – biochemical, small-molecule microarray, 635/667 nm fluorescence, primary screen (AID 1132); conditions: 635 nm fluorescence, higher = more signal
# Sequence of Follistatin (Homo sapiens) (P19883 whole entry, looked up): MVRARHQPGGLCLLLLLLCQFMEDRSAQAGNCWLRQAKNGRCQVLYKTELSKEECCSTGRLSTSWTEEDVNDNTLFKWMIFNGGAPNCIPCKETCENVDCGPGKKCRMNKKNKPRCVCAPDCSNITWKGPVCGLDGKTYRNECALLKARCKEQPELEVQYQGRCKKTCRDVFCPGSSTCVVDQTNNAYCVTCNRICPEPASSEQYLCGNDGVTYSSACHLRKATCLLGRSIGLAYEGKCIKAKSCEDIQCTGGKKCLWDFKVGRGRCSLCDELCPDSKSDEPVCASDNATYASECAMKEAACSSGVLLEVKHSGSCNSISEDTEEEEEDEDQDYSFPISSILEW
# [6] = target: Fibroblast growth factor 2 (Homo sapiens) (UniProt P09038); assay: basic fibroblast growth factor binding to printed compounds – biochemical, small-molecule microarray, 635/667 nm fluorescence, primary screen (AID 1133); conditions: FGF2, fluorescence 635/667, higher = more signal
# Sequence of Fibroblast growth factor 2 (Homo sapiens) (P09038 whole entry, looked up): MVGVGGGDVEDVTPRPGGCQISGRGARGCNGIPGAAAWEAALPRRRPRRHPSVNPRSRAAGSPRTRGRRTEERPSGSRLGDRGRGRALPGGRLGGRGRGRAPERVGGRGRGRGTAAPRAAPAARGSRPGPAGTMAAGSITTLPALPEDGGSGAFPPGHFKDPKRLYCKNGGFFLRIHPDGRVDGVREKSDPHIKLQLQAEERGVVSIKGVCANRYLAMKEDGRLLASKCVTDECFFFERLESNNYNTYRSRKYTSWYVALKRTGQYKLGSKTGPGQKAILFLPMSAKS
# [7] = JC-1 mitochondrial potential readout, lung cancer cells – cell-based, A549, JC-1 fluorescence, basal, 24 h, 100 nL, profiling panel (AID 1138); conditions: higher = more signal;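 further: A549 lung adenocarcinoma cells under basal conditions with no added stimulus; test concentration not given here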
# Lefty1 = Lefty1 protein binding to printed compounds – biochemical, small-molecule microarray, 635/667 nm fluorescence, primary screen (AID 1139); conditions: fluorescence 635/667, higher = more signal
# [8] = system: wheat germ agglutinin (Triticum aestivum), Alexa647-labelled; assay: Alexa647-WGA lectin binding to printed small molecules – biochemical, small-molecule microarray, 635/667 nm fluorescence, artefact control for SMM control-protein annotation, profiling panel (AID 1140); conditions: WGA-A647 binding, 635 nm fluorescence, higher = more signal;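 further: score merges 667 nm feature emission with signal to noise over triplicate slides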
# [9] = target: Luciferin 4-monooxygenase (Photinus pyralis) (UniProt P08659); assay: inhibition of purified Photinus pyralis luciferase – biochemical, luminescence, purified enzyme, 2006 set, primary screen (AID 1141); conditions: purified firefly luciferase, SteadyGlo luminescence, 30 min; higher = more signal, called active from +8 up or from −8 down;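 further: cell-free assay with purified firefly luciferase at 100 ng per well in PBS; test concentration not given here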
# Sequence of Luciferin 4-monooxygenase (Photinus pyralis) (P08659 whole entry, looked up): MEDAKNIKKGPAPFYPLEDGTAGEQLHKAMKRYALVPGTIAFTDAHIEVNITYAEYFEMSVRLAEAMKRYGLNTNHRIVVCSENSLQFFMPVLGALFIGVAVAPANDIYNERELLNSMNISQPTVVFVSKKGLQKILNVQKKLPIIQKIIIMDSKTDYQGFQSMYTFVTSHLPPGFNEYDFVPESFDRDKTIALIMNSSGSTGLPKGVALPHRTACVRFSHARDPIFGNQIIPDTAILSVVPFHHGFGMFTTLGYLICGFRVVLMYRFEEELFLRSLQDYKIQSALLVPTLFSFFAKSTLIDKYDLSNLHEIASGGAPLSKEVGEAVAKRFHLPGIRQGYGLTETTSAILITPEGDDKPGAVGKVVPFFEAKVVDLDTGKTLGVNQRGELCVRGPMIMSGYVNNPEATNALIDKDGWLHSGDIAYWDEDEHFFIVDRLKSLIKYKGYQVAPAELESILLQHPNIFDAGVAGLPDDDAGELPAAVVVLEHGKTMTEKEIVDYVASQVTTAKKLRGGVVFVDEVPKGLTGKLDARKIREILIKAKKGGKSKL
# [10] = system: Wnt5a (protein binding on small-molecule microarray); assay: small molecules binding Wnt5a protein – biophysical, small-molecule microarray, 635/667 nm fluorescence, primary screen (AID 1142); conditions: 635 nm fluorescence, higher = more signal;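 further: fluorescence read at 667 nm with signal to noise per printed feature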
# [11] = ATP-based viability of Huh7 replicon cells – cell-based, CellTiter-Glo luminescence, basal, 48 h, cytotoxicity control for HCV replication inhibitor project, primary screen (AID 1143); conditions: higher = more signal, called active from +8 up or from −8 down;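 further: Huh7 hepatoma cells carrying a hepatitis C replication reporter with no stimulus; test concentration not given here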
# [12] = Pseudomonas biofilm growth suppression – PAO1 strain, BacTiter-Glo luminescence, LB-PBS, primary screen (AID 1144); conditions: P. aeruginosa PAO1 biofilm, 12 h, higher = more signal
# [13] = basal CRE-LacZ reporter activity in PC12 – cell-based, unstimulated, primary screen (AID 1145); conditions: no forskolin, luminescence, 4.5 h, higher = more signal, called active from +8 up or from −8 down
# [14] = forskolin-driven CRE-LacZ activity in PC12 – cell-based, CRE-LacZ reporter, forskolin-stimulated, primary screen (AID 1146); conditions: luminescence, 4.5 h, higher = more signal, called active from +8 up or from −8 down;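 further: PC12 cells with 6xCRE LacZ reporter stimulated by forskolin 10 µM; beta-galactosidase reporter signal reflecting CREB driven transcription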
# [15] = target: Streptavidin (Streptomyces avidinii) (UniProt P22629); assay: compounds binding control protein streptavidin – biophysical, small-molecule microarray, 635/667 nm fluorescence, artefact control for SMM compound annotation, primary screen (AID 1147); conditions: higher = more signal;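 further: signal reflects streptavidin binding to arrayed compounds as a control protein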
# Sequence of Streptavidin (Streptomyces avidinii) (P22629 whole entry, looked up): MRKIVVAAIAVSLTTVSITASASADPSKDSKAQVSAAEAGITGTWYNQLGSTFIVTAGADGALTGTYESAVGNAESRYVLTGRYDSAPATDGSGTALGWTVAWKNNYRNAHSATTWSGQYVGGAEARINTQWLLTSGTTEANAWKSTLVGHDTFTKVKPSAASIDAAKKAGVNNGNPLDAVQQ
# [16] = probe aInhba binding on compound microarray – biochemical, small-molecule microarray, 635/667 nm fluorescence, primary screen (AID 1148); conditions: higher = more signal;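 further: score merges 667nm spot fluorescence with signal-to-noise for antibody binding to printed compounds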
# Torsin-1A (Homo sapiens) [17] = target: Torsin-1A (Homo sapiens) (UniProt O14656); assay: TOR1A wild-type binding on microarray – cell lysate, small-molecule microarray, lysate, 635/667 nm, primary screen (AID 1149); conditions: COS7 hTOR1A-WT lysate, 635 nm fluorescence, higher = more signal
# Sequence of Torsin-1A (Homo sapiens) (O14656 whole entry, looked up): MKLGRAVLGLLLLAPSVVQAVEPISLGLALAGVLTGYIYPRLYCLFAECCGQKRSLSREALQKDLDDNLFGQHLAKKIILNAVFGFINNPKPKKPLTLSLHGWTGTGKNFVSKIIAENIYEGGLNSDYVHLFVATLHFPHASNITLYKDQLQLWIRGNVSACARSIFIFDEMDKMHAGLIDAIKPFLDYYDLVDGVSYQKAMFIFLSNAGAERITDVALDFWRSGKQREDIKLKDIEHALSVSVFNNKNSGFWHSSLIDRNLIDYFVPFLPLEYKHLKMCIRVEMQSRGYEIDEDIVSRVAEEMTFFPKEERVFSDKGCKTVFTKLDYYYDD
# Torsin-1A (Homo sapiens) [18] = target: Torsin-1A (Homo sapiens) (UniProt O14656); assay: torsin A mutant lysate binding on microarrays – cell lysate, small-molecule microarray, COS7 lysate, 635/667 nm fluorescence, primary screen (AID 1150); conditions: COS7 hTOR1A mutant lysate, 635 nm fluorescence, higher = more signal;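 further: score pools 667 nm emission and signal to noise measuring lysate protein binding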
# [19] = system: Sonic hedgehog protein (Shh); assay: Sonic hedgehog microarray binding compounds – biochemical, small-molecule microarray, 635/667 nm fluorescence, primary screen (AID 1151); conditions: 635 nm fluorescence, higher = more signal;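 further: Shh protein binding to compounds spotted on small-molecule microarray slides; score combines spot fluorescence intensity with signal-to-noise across triplicate slides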
Compound,composite z-score [1],composite z-score [2],composite z-score [3],composite z-score [4],composite z-score [5],composite z-score [6],z-score [7],composite z-score (Lefty1),composite z-score [8],z-score [9],composite z-score [10],z-score [11],z-score [12],z-score [13],z-score [14],composite z-score [15],composite z-score [16],composite z-score (Torsin-1A (Homo sapiens) [17]),composite z-score (Torsin-1A (Homo sapiens) [18]),composite z-score [19]
COCCOC(=O)N1C(=O)[C@@]2(c3cc(C#CC4=CCCCC4)ccc31)[C@H](c1ccc(O)cc1)N1[C@H](c3ccccc3)[C@H](c3ccccc3)OC(=O)[C@H]1[C@@H]2C(=O)NC[C@H](O)c1ccccc1,1.13,1.22,0.26,0.813,1.22,0.685,-1.14,0.858,0.781,-1.08 (inactive),0.259,-3.27 (inactive),-0.354 (inactive),-0.815 (inactive),-0.369 (inactive),0.318,0.0227,0.184,1.29,1.27
C=C(COC)/C(=C/C[C@@H](OC(=O)c1ccncc1)c1ccccc1OCCO)c1cc(C(=O)OC)ccc1OC,-1.25,-0.975,-0.478,-1.5,0.249,-0.203,2.02,-0.247,-1.12,-2.4 (inactive),-0.146,-1.88 (inactive),0.454 (inactive),14.7 (active),3.84 (inactive),-0.409,-0.0762,0.758,-0.103,0.249
CCOC(=O)C1=CC[C@@H](c2ccccc2)N(S(=O)(=O)c2ccc(C)cc2)[C@H]1C=Cc1ccccc1,0.906,0.943,0.289,-0.181,-0.28,-0.463,2.17,-0.584,0.152,1.45 (inactive),-0.109,-2.35 (inactive),0.17 (inactive),-0.0696 (inactive),0.521 (inactive),0.261,0.0713,0.0331,-0.0749,-0.723
COCC(=C=CC[C@H](O)c1cccc(OCCO)c1)C[C@H](O)COCc1ccccc1,1.09,1.11,1.24,-0.749,1.21,1.23,-0.177,0.88,-0.41,-0.496 (inactive),0.191,-0.33 (inactive),-0.218 (inactive),5.03 (inactive),1.74 (inactive),-0.599,0.264,2.41,1.31,1.28
COCC1C2CC[C@H]3C(OCc4ccc(OC)cc4)OC[C@]4(C)[C@H]3C2=C(CN4C(=O)OC(C)(C)C)[C@H](C)C1COC (stereo not given in full),0.565,1.2,2.09,1.02,0.916,0.0753,2.48,0.757,0.819,-0.503 (inactive),0.261,-2.88 (inactive),0.413 (inactive),-0.185 (inactive),-0.0287 (inactive),2.08,-0.321,0.187,0.255,0.298
CC(=O)n1cc(C(O)C2C=CC3C(=O)N(c4ccccc4)C(=O)C3N2Nc2ccc(C(C)C)cc2)c2ccccc21 (stereo not given),0.701,1.2,1.03,1.02,1,0.672,0.662,0.304,0.743,0.22 (inactive),0.076,-0.609 (inactive),-0.827 (inactive),0.24 (inactive),-0.247 (inactive),1.88,0.161,-0.285,0.617,-0.69
COCCOC(=O)N1C(=O)[C@@]2(c3cc(C#CCC(C(=O)OC)C(=O)OC)ccc31)[C@H](c1ccc(OCCO)cc1)N1[C@H](c3ccccc3)[C@H](c3ccccc3)OC(=O)[C@H]1[C@@H]2C(=O)Nc1nc2ccccc2s1,0.572,1.16,-0.14,0.973,1.24,0.35,-2.17,1.06,0.671,-1.2 (inactive),0.0015,-1.79 (inactive),-0.45 (inactive),0.0384 (inactive),0.282 (inactive),0.067,-0.101,0.212,0.264,1.6
O=C1C[C@@](C(=O)NCC(F)(F)F)(c2ccc([N+](=O)[O-])cc2)[C@@H](c2ccc(CO)cc2)N1CC12CC3CC(CC(C3)C1)C2,0.544,1.2,0.0423,0.348,1.5,1.78,-0.598,0.634,0.732,0.28 (inactive),0.988,-5.79 (inactive),-0.542 (inactive),0.324 (inactive),-1.01 (inactive),0.261,0.216,0.406,0.397,1.34
CCOC(=O)C[C@H]1[C@H](OC(=O)c2cc3ccccc3oc2=O)[C@@H](NC(=O)c2ccc3ccccc3c2)c2cc(OCCCO)ccc2N1C(=O)Cc1ccc(OC)cc1,-0.017,0.743,0.307,0.932,0.911,0.518,-0.167,0.631,0.664,0.842 (inactive),0.174,-0.361 (inactive),-0.784 (inactive),0.402 (inactive),-0.931 (inactive),1,-0.231,0.462,0.746,0.47
